Compounds with a hit are over-represented: about 4.1% of the library has one in this group of screens.
NR3A LBD binder: modulates the human NR3A ligand-binding domain | NR3A LBD differential scanning fluorimetry, Tm shift; 0% = protein alone, 100% = glycine-bound protein | Tm shift relative to glycine control, % at 25 µM | hit rate 2.5% among 340,000 | AID 1259313;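 active = melting temperature shift of at least 10% of the positive control shift, at one fixed dose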
p-CIP stab down: p/CIP protein destabilization | F442A p/CIP-EGFP cells, EGFP fluorescence, 16 h | hit rate 0.01% among 290,000 | decrease of EGFP signal, % at 10 µM;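 active = EGFP signal decrease of at least 30% at 10 µM or well 3 SD below plate mean, unless failing retest; inactive = the rest, including hits failing retest or dose response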
FAS-TE inh: blocks the thioesterase domain of human fatty acid synthase; AID 602261; hit rate 0.67% among 360,000; inhibition, % at 15 µM; P49327; recombinant FAS-TE, OMFH fluorogenic substrate, fluorescence endpoint;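 active = compounds whose normalised, plate-corrected inhibition of enzyme fluorescence in the single-dose primary screen is 50% or more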
beta cell repl: MIN6 beta-cell proliferation induction | AID 2380 | proliferation, % at 10 µM | hit rate 0.29% among 330,000 | MIN6 cells proliferation, ATPlite luminescence, 48 h; cells starved in 0.2% serum; 100% = growth in 10% serum;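 active = compounds whose signal lies at least 3.5 SD above the mean of all wells on their plate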
MPTP block: permeability transition pore inhibition. isolated mouse mitochondria, Ca2+ swelling absorbance, 30 min. inhibition, % at 10 µM. hit rate 1.4% among 360,000. AID 602449;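 active = inhibition of 50% or more, scaled per plate between neutral and stimulator controls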
Hits are given with their value.

O=C(Nc1ccccc1)OCCOc1cccc(Br)c1 was read as NR3A LBD binder inactive, p-CIP stab down inactive, FAS-TE inh inactive, beta cell repl inactive and MPTP block inactive.
Screening CCC(CC)C(=O)N(C)c1c(C)nc2c(OCc3ccc(F)c(F)c3)cccn12 returned FAS-TE inh inactive and MPTP block inactive.
Cc1cccc(NCc2nc3ccccc3n2C)c1 was read as NR3A LBD binder inactive, p-CIP stab down inactive, FAS-TE inh inactive, beta cell repl inactive and MPTP block inactive.
Screening C=CCc1ccccc1OCC(=O)OCCNC(=O)c1cccnc1 returned NR3A LBD binder 20, p-CIP stab down inactive, FAS-TE inh inactive, beta cell repl inactive and MPTP block inactive.
Oc1cccc(/C=C/c2ccc3cccc(O)c3n2)c1 was read as NR3A LBD binder 20, p-CIP stab down inactive, FAS-TE inh inactive, beta cell repl inactive and MPTP block inactive.
`CCOC(=O)c1c(N)sc2c(NC(C)=O)cccc12` gave NR3A LBD binder 31, p-CIP stab down inactive, FAS-TE inh inactive, beta cell repl inactive and MPTP block inactive.
For COc1ccc2c(c1)Cc1sc(NC(=O)c3cccs3)nc1-2 the results were NR3A LBD binder 25.3, p-CIP stab down inactive, FAS-TE inh inactive, beta cell repl inactive and MPTP block inactive.
For COC(=O)c1cccc(Nc2cc(C)nc(-c3ccccc3O)n2)c1 the results were NR3A LBD binder 17, p-CIP stab down inactive, FAS-TE inh inactive, beta cell repl inactive and MPTP block inactive.
CCOC(=O)c1sc2nc3c(SCC(=O)O)cc(C(=O)c4ccccc4O)cn3c(=O)c2c1C was read as NR3A LBD binder inactive, p-CIP stab down inactive, FAS-TE inh inactive, beta cell repl inactive and MPTP block inactive.
O=C(CCS(=O)(=O)c1ccc(F)cc1)Nc1nccs1 was read as FAS-TE inh inactive and MPTP block inactive.
For CCOc1ccc(/C=N/Nc2nc(N3CCCC3)nc(N3CCCC3)n2)cc1OC the results were NR3A LBD binder inactive, p-CIP stab down inactive, FAS-TE inh inactive, beta cell repl inactive and MPTP block inactive.
Screening COc1ccc2c(c1)c(CC(=O)NCc1cc([N+](=O)[O-])ccc1O)c(C)n2C(=O)c1ccc(Cl)cc1 returned NR3A LBD binder 24, p-CIP stab down inactive, FAS-TE inh inactive, beta cell repl inactive and MPTP block inactive.
For O=C(Cc1nnc(NC(=O)Nc2ccccc2)s1)NCc1ccccc1 the results were NR3A LBD binder inactive, p-CIP stab down inactive, FAS-TE inh inactive, beta cell repl inactive and MPTP block inactive.
COC(=O)[C@@H]1C[C@@]2(O)[C@H](O)[C@H](O)[C@H](O)C[C@H]2N1Cc1cc(F)ccc1F was read as NR3A LBD binder 11, p-CIP stab down inactive, FAS-TE inh inactive, beta cell repl inactive and MPTP block inactive.
`O=c1oc(=S)oc2c1[C@H](c1ccc(Cl)cc1)O[C@H](C1CC1)C2` gave FAS-TE inh inactive and MPTP block inactive.
`CC1(C)Cc2c(cnn2-c2ccccc2)C(NC(=O)CCc2ccc(=O)[nH]n2)C1` (stereo unspecified) gave NR3A LBD binder 13, p-CIP stab down inactive, FAS-TE inh inactive, beta cell repl inactive and MPTP block inactive.
`O=C(Nc1cccnc1)c1cc(-c2cccnc2)nc2ccc(Br)cc12` gave NR3A LBD binder inactive, p-CIP stab down inactive, FAS-TE inh inactive, beta cell repl inactive and MPTP block inactive.
COC(=O)c1c(N2C(=O)[C@H]3[C@@H](C2=O)[C@]2(C(=O)Nc4c(C)cccc42)N2CCC[C@@H]32)sc(C)c1C was read as NR3A LBD binder inactive, p-CIP stab down inactive, FAS-TE inh inactive, beta cell repl inactive and MPTP block inactive.
Screening COc1ccc(-c2cc(-c3ccc(Cl)cc3)n[nH]2)c(O)c1 returned NR3A LBD binder 49.2, p-CIP stab down inactive, FAS-TE inh inactive, beta cell repl inactive and MPTP block inactive.
For Cc1ccc(SCc2c(C(=O)N/N=C/c3ccc4c(c3)OCO4)nnn2-c2nonc2N)cc1 the results were NR3A LBD binder 31, p-CIP stab down inactive, FAS-TE inh inactive, beta cell repl inactive and MPTP block inactive.
For CNC(=S)N1CCn2cccc2C1c1ccc(F)cc1 (stereo unspecified) the results were NR3A LBD binder inactive, p-CIP stab down inactive, FAS-TE inh inactive, beta cell repl inactive and MPTP block inactive.
`O=[N+]([O-])c1ccc(-c2nc(NCc3cccnc3)c3ccccc3n2)cc1` gave NR3A LBD binder 37, p-CIP stab down inactive, FAS-TE inh inactive, beta cell repl inactive and MPTP block inactive.
O=C(Nc1ccc(Oc2cccnc2)cc1)C1CCN(Cc2cc(Cl)ccc2O)CC1 was read as NR3A LBD binder 88, p-CIP stab down inactive, FAS-TE inh inactive, beta cell repl inactive and MPTP block inactive.
CN(C)C(=O)CCc1ccc2c3c([nH]c2c1)[C@]1(CCC2CCCC2)[C@@H](C(=O)N2CCOCC2)C[C@H](CC(=O)NCCCn2ccnc2)C(=O)N1CC3 was read as NR3A LBD binder inactive, FAS-TE inh inactive and MPTP block inactive.
For O=C(CSc1ccsc1[N+](=O)[O-])Nc1cccc(F)c1 the results were NR3A LBD binder 20, p-CIP stab down inactive, FAS-TE inh inactive and MPTP block inactive.
COc1ccc(C(CNC(=O)c2ccc(C)c(S(=O)(=O)N3CCOCC3)c2)N2CCCC2)cc1 (stereo unspecified) was read as NR3A LBD binder inactive, FAS-TE inh inactive and MPTP block inactive.
`CCOC(=O)c1sc(-c2ccc(Br)cc2)cc1N` gave NR3A LBD binder 16, p-CIP stab down inactive, FAS-TE inh inactive, beta cell repl inactive and MPTP block inactive.
`COc1cc(/C=C/c2ccc3c(Br)cc(Br)c(O)c3n2)ccc1O` gave NR3A LBD binder 16, p-CIP stab down inactive, FAS-TE inh inactive and MPTP block inactive.
`c1ccc2c(Cn3nnc4ccccc43)cccc2c1` gave NR3A LBD binder 11, p-CIP stab down inactive, FAS-TE inh inactive, beta cell repl inactive and MPTP block inactive.
COc1ccc(NC(=O)COc2cc(C)cc(C)c2)cc1S(=O)(=O)N1CCCCC1 was read as NR3A LBD binder 23.5, FAS-TE inh inactive, beta cell repl inactive and MPTP block inactive.
Nc1ccc(S(=O)(=O)NC2(C(F)(F)F)NC(=O)N(c3ccc(F)cc3)C2=O)cc1 (stereo unspecified) was read as NR3A LBD binder inactive, p-CIP stab down inactive, FAS-TE inh inactive, beta cell repl inactive and MPTP block inactive.
Screening Cc1[nH]n(-c2ccccc2)c(=S)c1C=Nc1ccc([N+](=O)[O-])cc1 returned NR3A LBD binder 23, p-CIP stab down inactive, FAS-TE inh inactive and MPTP block inactive.
